Measured values published in the supplement of paper PMC9694430.

Columns and labels:
Test in all cases: thermal shift delta Tm vs DMSO control; higher = stronger stabilization (binding)
Conditions in all cases: 12.5 µM; protein concentration 2 µM
LOC_OS01G01410-cb001 = test system: LOC_OS01G01410-cb001
In short: (§1)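 Rice kinase domain constructs, made in E. coli and purified, were placed in 96-well plates at 2 μM in 19.5 μl of 100 mM potassium phosphate pH 7.5, 150 mM NaCl, 10% glycerol and 5 × SYPRO Orange, with compound in DMSO. A temperature ramp from 25°C to 95°C at 0.05°C/s was used for differential scanning fluorimetry. The melting temperature shift is a triplicate mean compared with DMSO-only protein, derived from Boltzmann fits.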

LOC_OS01G02750-cb003 = test system: LOC_OS01G02750-cb003
In short: as §1

LOC_OS01G10900-cb004 = test system: LOC_OS01G10900-cb004
In short: as §1

LOC_OS01G13800-cb001 = test system: LOC_OS01G13800-cb001
In short: as §1

LOC_OS01G14860-cb001 = test system: LOC_OS01G14860-cb001
In short: as §1

LOC_OS01G21960-cb002 = test system: LOC_OS01G21960-cb002
In short: as §1

LOC_OS01G39600-cb002 = test system: LOC_OS01G39600-cb002
In short: as §1

LOC_OS01G48390-cb002 = test system: LOC_OS01G48390-cb002
In short: as §1

LOC_OS01G51400-cb002 = test system: LOC_OS01G51400-cb002
In short: as §1

LOC_OS01G52050-cb004 = test system: T1, LOC_OS01G52050-cb004
T1 sequence (whole entry): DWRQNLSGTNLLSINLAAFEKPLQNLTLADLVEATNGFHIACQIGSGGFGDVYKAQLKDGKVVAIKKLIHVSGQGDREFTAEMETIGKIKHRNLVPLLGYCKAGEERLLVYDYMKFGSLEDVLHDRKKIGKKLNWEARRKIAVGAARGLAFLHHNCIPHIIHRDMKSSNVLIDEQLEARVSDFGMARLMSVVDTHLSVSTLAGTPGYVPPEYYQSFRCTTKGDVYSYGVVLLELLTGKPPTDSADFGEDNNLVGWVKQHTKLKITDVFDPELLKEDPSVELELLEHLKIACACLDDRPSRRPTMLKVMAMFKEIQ
In short: as §1
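Note: purified Escherichia coli-expressed rice kinase domain construct.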

Row | SMILES | thermal shift delta Tm (LOC_OS01G01410-cb001) [°C] | thermal shift delta Tm (LOC_OS01G02750-cb003) [°C] | thermal shift delta Tm (LOC_OS01G10900-cb004) [°C] | thermal shift delta Tm (LOC_OS01G13800-cb001) [°C] | thermal shift delta Tm (LOC_OS01G14860-cb001) [°C] | thermal shift delta Tm (LOC_OS01G21960-cb002) [°C] | thermal shift delta Tm (LOC_OS01G39600-cb002) [°C] | thermal shift delta Tm (LOC_OS01G48390-cb002) [°C] | thermal shift delta Tm (LOC_OS01G51400-cb002) [°C] | thermal shift delta Tm (LOC_OS01G52050-cb004) [°C]
1 | Cc1n[nH]c2ncc(C(=O)N3CCC[C@H]3c3ccc(Cl)cc3)cc12 | 0.63 | 0.98 | 0.41 | 0.18 | 4.68 | 0.38 | 0.88 | 0.19 | 0.21 | 3.46
2 | C[C@@H](Oc1ccc2[nH]nc(/C=C/c3cnn(CCO)c3)c2c1)c1c(Cl)cncc1Cl | 5.27 | 7.14 | 7 | -0.36 | 5.34 | 3.51 | 9.68 | 4.56 | 0.89 | 11.2
3 | COc1cc(F)c(F)c(Nc2ccc(I)cc2F)c1NS(=O)(=O)C1(C[C@H](O)CO)CC1 [Refametinib (RDEA119, Bay 86-9766)] | 1.35 | -1.27 | 0.47 | 0.32 | 0.61 | 0.52 | -0.03 | 0.23 | 0.02 | 1.46
4 | CNc1nc(Nc2cnn([C@H]3CCN(C4COC4)C[C@@H]3F)c2Cl)ncc1C(F)(F)F | 0.23 | 0.99 | 0.28 | 0.15 | 0.15 | 1.33 | 0.09 | 1.82 | 0.18 | 1.16
5 | CCC(=O)Nc1cccc(Oc2nc(Nc3ccc(N4CCN(C)CC4)cc3OC)ncc2Cl)c1 | 0.36 | 1.2 | 0.23 | -0.06 | -0.01 | 0.7 | -0.79 | 0.98 | 0.38 | 0.14
6 | Nc1ccc(C(=O)Nc2cccc(-c3nc(N4CCOCC4)c4oc5ncccc5c4n3)c2)cn1 | 1.9 | 1.58 | 1.27 | 0.49 | 0.58 | 0.56 | 0.13 | 0.28 | 0.29 | 0.45
7 | O=C(c1cccc(Cl)c1F)N1CCN(Cc2cccc(Nc3nccs3)n2)CC1 | 0.64 | 0.86 | 0.24 | -0.45 | 4.28 | 0.14 | 2.61 | 1.3 | 0.25 | 4.36
8 | C=CC(=O)Nc1ccc2ncnc(Nc3ccc(OCc4cccc(F)c4)c(Cl)c3)c2c1 | 4.44 | 7.88 | 3.29 | 2.47 | 2.59 | 3.8 | 3.44 | 3.63 | 0.29 | 6.13
9 | CN(C)CCCn1cc(C2=C(c3c[nH]c4ccccc34)C(=O)NC2=O)c2ccccc21 | 0.25 | 0.71 | 0.3 | 0.25 | 1.17 | 2.73 | 0.78 | -0.07 | 0.26 | -0.04
10 | O=C(O)c1ccc2c3c1cccc3c(=O)n1c3ccccc3nc21 | 3.12 | 0.97 | 0.69 | 0.32 | 1.4 | 0.71 | 0.62 | 0.91 | 0 | 1.18
11 | c1cn2cc(-c3ccc4cn[nH]c4c3)nc(Nc3ccc(N4CCOCC4)cc3)c2n1 [Entospletinib (GS-9973)] | 2.35 | 3.16 | 0.19 | -0.33 | 1.77 | 1.76 | 4.22 | 0.98 | -0.11 | 3.88
12 | Nc1nc(N)c2nc(-c3cccc(O)c3)c(-c3cccc(O)c3)nc2n1 | 0.47 | 0.72 | 1.95 | 0.77 | 1 | 1.07 | -0.28 | 0.4 | 0.49 | 1.16
13 | O=c1cc(N2CCOCC2)oc2c(-c3ccc4c(c3)OCCO4)csc12 | 0.37 | 2.36 | 3.38 | -0.36 | 2.26 | 0.76 | 0.21 | 1.47 | 0.47 | 4.58
